# Reference: paper PMC7862700, “An all-to-all approach to the identification of sequence-specific readers for epigenetic DNA modifications on cytosine”
# What was measured:
# Experiment in all cases: DAPPL (digital affinity profiling via proximity ligation, sequencing); 10 mM Tris-HCl pH 7.5, 50 mM NaCl, 1 mM DTT, 4% glycerol, room temperature, 30 min; GST-TFs on glutathione beads, 16-mer random dsDNA library, 0.1% formaldehyde crosslink after washing; high values mean tight binding
# FLI1 = target: T1, FLI1 (Homo sapiens, UniProt Q01543 1-452); settings: protein: recombinant; tags: N-terminal GST; dsDNA, one strand shown
# T1 sequence: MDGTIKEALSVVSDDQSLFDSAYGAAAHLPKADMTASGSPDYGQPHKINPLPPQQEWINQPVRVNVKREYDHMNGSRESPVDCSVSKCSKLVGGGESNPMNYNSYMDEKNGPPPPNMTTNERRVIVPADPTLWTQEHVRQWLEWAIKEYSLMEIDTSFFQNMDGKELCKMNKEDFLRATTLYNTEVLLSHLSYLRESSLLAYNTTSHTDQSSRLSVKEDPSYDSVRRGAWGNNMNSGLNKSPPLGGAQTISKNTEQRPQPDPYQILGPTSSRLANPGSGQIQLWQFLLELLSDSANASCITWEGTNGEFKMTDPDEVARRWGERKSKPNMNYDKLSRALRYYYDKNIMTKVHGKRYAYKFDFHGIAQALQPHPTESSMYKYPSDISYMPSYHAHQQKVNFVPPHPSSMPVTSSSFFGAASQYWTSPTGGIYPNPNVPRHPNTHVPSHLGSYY
# Procedure, shortened: (§1)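 Pools were built from human transcription factors expressed in yeast as GST fusions, captured on glutathione beads and DNA-barcoded, along with a tag-only sample. Incubation with 200 nmole of a 16-mer random double-stranded DNA library lasted 30 min at room temperature in Tris/NaCl/DTT/glycerol buffer, and was followed by washing, 0.1% formaldehyde crosslinking, proximity ligation, PCR amplification and Illumina NextSeq500 sequencing. Binding signal is the quotient of each hexamer's read frequency for a factor and its frequency for the tag-only sample.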
# ELK1 = target: T2, ELK1 (Homo sapiens, UniProt P19419 1-428); settings: protein: recombinant; tags: N-terminal GST; dsDNA, one strand shown
# T2 sequence: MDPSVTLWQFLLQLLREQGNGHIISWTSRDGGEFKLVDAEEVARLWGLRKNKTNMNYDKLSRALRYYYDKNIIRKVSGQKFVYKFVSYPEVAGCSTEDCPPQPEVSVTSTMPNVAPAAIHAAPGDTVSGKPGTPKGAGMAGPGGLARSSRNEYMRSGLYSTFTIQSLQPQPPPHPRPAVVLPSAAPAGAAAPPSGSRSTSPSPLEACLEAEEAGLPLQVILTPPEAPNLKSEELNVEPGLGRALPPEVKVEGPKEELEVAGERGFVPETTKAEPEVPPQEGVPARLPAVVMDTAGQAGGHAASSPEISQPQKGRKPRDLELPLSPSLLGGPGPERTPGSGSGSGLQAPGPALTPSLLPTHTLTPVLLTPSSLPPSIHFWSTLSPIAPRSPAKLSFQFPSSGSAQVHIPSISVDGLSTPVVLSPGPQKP
# Procedure, shortened: as §1
# GABPA = target: T3, GABPA (Homo sapiens, UniProt Q06546 1-454); settings: protein: recombinant; tags: N-terminal GST; dsDNA, one strand shown
# T3 sequence: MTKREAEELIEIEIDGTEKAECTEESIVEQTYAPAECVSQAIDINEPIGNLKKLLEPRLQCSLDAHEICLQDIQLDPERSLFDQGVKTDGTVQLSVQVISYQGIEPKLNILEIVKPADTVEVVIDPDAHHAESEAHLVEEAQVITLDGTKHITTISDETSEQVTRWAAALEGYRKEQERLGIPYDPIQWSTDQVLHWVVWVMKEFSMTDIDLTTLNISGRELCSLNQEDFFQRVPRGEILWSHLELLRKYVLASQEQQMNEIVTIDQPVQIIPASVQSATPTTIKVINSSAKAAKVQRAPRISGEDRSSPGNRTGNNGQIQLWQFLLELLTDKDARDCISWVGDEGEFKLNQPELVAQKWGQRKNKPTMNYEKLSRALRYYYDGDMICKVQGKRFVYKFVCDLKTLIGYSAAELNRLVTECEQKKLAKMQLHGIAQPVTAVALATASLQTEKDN
# Procedure, shortened: as §1
# ERG = target: T4, ERG (Homo sapiens, UniProt P11308 1-479); settings: protein: recombinant; tags: N-terminal GST; dsDNA, one strand shown
# T4 sequence: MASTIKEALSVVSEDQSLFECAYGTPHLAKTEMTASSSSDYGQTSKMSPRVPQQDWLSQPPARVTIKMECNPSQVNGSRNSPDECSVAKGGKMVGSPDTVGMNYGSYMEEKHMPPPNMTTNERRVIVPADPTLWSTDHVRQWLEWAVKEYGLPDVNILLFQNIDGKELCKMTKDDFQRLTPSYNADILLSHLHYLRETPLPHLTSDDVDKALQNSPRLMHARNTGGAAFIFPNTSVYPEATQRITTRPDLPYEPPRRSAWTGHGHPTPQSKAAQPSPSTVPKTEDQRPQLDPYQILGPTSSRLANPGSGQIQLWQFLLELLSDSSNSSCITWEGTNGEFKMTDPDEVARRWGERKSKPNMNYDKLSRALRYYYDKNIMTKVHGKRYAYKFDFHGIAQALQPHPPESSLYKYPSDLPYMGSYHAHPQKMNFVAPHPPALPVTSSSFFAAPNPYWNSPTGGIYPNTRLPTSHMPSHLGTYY
# Procedure, shortened: as §1
# ELF1 = ELF1 (Homo sapiens, UniProt P32519 1-619); settings: protein: recombinant; tags: N-terminal GST; dsDNA, one strand shown
# Procedure, shortened: as §1
# EHF = target: T5, EHF (Homo sapiens, UniProt Q9NZC4 1-300); settings: protein: recombinant; tags: N-terminal GST; dsDNA, one strand shown
# T5 sequence: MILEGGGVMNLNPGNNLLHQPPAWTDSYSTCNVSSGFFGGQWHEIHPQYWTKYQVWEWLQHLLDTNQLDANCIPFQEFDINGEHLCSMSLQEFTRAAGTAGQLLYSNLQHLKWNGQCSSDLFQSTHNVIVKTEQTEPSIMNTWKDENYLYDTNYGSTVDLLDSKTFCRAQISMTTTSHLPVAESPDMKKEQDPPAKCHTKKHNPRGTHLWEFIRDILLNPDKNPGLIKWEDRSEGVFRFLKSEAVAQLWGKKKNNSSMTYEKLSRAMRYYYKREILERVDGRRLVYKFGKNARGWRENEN
# Procedure, shortened: as §1
# SPI1 = SPI1 (Homo sapiens, UniProt P17947 1-270); settings: protein: recombinant; tags: N-terminal GST; dsDNA, one strand shown
# Procedure, shortened: as §1
# SPIB = SPIB (Homo sapiens, UniProt Q01892 1-262); settings: protein: recombinant; tags: N-terminal GST; dsDNA, one strand shown
# Procedure, shortened: as §1
# ELK3 = target: T6, ELK3 (Homo sapiens, UniProt P41970 1-407); settings: protein: recombinant; tags: N-terminal GST; dsDNA, one strand shown
# T6 sequence: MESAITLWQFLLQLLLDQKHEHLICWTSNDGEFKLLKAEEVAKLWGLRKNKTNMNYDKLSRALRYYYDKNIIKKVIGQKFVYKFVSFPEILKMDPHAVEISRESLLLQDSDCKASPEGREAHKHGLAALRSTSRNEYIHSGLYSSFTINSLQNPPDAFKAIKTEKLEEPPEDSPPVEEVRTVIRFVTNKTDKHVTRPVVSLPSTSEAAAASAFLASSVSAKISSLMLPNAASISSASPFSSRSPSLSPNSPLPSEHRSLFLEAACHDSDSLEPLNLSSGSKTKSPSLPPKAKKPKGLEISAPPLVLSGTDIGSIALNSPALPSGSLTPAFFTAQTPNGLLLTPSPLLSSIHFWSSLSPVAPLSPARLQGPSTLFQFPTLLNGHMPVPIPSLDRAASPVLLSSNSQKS
# Procedure, shortened: as §1
# FEV = target: T7, FEV (Homo sapiens, UniProt Q99581 1-238); settings: protein: recombinant; tags: N-terminal GST; dsDNA, one strand shown
# T7 sequence: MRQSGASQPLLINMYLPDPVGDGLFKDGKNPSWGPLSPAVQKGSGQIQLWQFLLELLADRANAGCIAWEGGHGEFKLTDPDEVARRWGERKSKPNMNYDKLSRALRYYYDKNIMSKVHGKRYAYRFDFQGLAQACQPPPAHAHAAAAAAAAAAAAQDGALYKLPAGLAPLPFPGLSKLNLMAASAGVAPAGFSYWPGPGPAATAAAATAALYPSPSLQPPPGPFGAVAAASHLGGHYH
# Procedure, shortened: as §1
# ETV5 = ETV5 (Homo sapiens, UniProt P41161 1-510); settings: protein: recombinant; tags: N-terminal GST; dsDNA, one strand shown
# Procedure, shortened: as §1
# HSF1 = HSF1 (Homo sapiens, UniProt Q00613 1-529); settings: protein: recombinant; tags: N-terminal GST; chain copies: 3; dsDNA, one strand shown
# Procedure, shortened: as §1
# SPIC = target: T8, SPIC (Homo sapiens, UniProt Q8N5J4 1-248); settings: protein: recombinant; tags: N-terminal GST; dsDNA, one strand shown
# T8 sequence: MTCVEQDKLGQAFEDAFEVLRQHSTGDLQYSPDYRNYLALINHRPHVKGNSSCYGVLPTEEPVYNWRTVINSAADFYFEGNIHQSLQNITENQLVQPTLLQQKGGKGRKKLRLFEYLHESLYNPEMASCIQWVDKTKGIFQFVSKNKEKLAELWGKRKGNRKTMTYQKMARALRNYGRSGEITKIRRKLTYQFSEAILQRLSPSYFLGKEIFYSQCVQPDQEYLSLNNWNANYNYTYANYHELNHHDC
# Procedure, shortened: as §1
# ELF4 = ELF4 (Homo sapiens, UniProt Q99607 1-663); settings: protein: recombinant; tags: N-terminal GST; dsDNA, one strand shown
# Procedure, shortened: as §1
# ELK4 = target: T9, ELK4 (Homo sapiens, UniProt P28324-2 1-405); settings: protein: recombinant; tags: N-terminal GST; dsDNA, one strand shown
# T9 sequence: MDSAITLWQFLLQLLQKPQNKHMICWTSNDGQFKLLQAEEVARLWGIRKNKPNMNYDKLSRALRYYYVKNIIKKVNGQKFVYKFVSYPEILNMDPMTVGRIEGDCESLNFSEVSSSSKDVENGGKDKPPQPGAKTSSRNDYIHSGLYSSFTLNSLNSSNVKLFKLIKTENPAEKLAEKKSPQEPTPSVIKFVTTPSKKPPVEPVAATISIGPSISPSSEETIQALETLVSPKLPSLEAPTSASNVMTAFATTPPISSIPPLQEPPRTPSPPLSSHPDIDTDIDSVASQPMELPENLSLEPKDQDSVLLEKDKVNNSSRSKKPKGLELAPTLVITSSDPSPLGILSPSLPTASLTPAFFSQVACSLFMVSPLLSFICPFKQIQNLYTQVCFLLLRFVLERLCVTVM
# Procedure, shortened: as §1
# ETV2 = target: T10, ETV2 (Homo sapiens, UniProt O00321 1-342); settings: protein: recombinant; tags: N-terminal GST; dsDNA, one strand shown
# T10 sequence: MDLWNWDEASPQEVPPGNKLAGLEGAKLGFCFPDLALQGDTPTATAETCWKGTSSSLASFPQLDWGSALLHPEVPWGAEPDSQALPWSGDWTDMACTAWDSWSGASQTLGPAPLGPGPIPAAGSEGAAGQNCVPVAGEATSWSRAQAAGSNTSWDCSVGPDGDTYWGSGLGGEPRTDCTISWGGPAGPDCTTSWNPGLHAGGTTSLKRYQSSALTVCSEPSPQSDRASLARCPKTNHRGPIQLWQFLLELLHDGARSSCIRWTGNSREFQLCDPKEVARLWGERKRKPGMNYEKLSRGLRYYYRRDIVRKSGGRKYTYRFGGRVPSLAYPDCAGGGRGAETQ
# Procedure, shortened: as §1
# ELF3 = target: T11, ELF3 (Homo sapiens, UniProt P78545 1-371); settings: protein: recombinant; tags: N-terminal GST; dsDNA, one strand shown
# T11 sequence: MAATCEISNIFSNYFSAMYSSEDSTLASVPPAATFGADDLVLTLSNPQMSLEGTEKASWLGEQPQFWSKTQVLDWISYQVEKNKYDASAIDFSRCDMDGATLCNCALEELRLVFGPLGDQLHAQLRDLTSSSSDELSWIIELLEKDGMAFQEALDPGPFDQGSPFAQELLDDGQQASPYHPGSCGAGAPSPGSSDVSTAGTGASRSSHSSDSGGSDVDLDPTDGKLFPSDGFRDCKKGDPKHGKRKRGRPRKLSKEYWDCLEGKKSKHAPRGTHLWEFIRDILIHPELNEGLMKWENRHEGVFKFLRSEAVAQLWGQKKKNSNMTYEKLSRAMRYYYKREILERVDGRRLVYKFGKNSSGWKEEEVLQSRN
# Procedure, shortened: as §1
# CRX = CRX (Homo sapiens, UniProt O43186 1-299); settings: protein: recombinant; tags: N-terminal GST; dsDNA, one strand shown
# Procedure, shortened: as §1
# ETV1 = ETV1 (Homo sapiens, UniProt P50549 1-477); settings: protein: recombinant; tags: N-terminal GST; dsDNA, one strand shown
# Procedure, shortened: as §1
# Sequence of ELF4 (Q99607 whole entry): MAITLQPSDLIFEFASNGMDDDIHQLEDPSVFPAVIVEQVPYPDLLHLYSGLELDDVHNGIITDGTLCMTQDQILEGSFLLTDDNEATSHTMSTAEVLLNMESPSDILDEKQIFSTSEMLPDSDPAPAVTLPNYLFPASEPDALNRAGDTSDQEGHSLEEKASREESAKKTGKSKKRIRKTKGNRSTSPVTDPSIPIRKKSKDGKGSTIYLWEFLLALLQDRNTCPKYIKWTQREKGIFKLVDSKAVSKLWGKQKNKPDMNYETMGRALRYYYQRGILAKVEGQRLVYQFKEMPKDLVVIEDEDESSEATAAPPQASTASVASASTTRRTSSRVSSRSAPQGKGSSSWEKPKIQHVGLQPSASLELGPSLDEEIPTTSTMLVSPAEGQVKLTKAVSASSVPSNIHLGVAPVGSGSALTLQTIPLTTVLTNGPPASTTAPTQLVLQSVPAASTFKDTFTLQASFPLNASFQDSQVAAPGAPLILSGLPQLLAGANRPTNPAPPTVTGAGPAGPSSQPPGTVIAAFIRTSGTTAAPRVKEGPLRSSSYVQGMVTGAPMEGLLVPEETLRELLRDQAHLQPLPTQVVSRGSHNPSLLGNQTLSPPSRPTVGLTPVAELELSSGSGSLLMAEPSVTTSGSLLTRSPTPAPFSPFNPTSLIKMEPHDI
# Sequence of ETV1 (P50549 whole entry): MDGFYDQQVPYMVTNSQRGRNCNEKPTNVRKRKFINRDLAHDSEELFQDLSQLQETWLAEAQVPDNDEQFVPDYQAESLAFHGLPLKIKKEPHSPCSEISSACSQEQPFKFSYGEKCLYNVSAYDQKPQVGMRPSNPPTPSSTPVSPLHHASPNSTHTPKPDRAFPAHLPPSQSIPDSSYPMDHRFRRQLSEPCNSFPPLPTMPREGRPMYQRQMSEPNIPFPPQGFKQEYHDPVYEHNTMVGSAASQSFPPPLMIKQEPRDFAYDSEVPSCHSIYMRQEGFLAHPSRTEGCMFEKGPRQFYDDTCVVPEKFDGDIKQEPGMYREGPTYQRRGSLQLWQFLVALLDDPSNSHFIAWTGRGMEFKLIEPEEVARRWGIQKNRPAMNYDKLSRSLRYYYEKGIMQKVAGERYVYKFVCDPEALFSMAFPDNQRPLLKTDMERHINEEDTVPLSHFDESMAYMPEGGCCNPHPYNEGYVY
# Sequence of SPIB (Q01892 whole entry): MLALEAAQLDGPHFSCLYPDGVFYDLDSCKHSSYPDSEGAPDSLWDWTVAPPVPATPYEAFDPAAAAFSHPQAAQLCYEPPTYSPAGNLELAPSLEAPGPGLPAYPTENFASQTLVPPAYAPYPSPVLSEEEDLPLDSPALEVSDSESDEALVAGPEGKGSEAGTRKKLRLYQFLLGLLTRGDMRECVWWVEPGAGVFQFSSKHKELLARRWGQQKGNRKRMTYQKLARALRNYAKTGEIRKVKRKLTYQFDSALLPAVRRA
# Sequence of CRX (O43186 whole entry): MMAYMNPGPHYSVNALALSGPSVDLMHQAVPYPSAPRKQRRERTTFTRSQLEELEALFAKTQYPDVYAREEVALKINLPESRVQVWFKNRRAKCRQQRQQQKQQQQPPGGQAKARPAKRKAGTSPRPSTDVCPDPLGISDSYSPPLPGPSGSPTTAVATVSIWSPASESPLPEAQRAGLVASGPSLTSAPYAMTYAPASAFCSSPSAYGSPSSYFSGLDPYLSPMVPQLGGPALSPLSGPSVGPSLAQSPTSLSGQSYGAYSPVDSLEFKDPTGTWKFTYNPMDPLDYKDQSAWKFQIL
# Sequence of HSF1 (Q00613 whole entry): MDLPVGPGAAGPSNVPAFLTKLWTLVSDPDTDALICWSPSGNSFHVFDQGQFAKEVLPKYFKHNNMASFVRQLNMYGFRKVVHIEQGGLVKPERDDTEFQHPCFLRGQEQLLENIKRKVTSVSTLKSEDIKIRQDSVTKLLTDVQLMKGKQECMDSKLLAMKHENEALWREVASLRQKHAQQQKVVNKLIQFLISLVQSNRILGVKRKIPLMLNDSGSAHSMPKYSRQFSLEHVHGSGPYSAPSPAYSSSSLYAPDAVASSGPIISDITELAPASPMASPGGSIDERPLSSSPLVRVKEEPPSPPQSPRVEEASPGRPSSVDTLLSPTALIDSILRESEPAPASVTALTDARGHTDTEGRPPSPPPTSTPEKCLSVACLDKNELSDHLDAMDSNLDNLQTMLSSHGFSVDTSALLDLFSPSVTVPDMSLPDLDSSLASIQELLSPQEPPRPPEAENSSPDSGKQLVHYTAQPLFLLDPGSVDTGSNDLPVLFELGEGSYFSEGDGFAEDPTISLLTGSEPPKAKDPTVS
# Sequence of ETV5 (P41161 whole entry): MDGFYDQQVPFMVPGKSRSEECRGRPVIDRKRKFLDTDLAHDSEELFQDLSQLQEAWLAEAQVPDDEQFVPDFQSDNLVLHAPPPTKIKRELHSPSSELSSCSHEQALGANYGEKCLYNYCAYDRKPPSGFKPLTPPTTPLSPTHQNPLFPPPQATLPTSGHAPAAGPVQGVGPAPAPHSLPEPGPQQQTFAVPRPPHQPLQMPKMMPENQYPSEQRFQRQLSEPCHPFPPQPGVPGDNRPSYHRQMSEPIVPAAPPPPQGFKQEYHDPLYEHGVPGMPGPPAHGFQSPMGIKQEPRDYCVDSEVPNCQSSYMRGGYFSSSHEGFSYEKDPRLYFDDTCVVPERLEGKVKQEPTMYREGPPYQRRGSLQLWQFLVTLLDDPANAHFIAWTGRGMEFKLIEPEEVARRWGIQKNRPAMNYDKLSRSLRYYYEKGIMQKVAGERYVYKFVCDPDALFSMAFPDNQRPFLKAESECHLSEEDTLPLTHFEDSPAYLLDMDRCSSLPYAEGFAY
# Sequence of ELF1 (P32519 whole entry): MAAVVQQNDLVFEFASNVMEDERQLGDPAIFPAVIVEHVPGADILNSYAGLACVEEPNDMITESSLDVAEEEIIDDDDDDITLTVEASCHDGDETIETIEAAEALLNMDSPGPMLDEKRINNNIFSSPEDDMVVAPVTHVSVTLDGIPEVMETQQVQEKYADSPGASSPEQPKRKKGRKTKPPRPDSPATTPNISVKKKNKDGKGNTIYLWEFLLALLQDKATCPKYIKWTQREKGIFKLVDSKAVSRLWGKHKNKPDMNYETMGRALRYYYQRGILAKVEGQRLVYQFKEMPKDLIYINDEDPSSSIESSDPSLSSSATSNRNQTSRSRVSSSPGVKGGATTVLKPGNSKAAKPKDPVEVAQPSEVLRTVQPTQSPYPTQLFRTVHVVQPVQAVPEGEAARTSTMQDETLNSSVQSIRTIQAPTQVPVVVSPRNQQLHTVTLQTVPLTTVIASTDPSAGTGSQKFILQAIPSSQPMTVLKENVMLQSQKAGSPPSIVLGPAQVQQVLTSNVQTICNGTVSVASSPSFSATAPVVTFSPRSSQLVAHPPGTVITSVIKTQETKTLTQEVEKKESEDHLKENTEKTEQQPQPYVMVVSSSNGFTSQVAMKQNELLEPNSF
sequence,measurement,setting,value
GCCTAA,binding signal,FLI1,"1.22 fold enrichment (6-mer frequency, TF over GST control)"
same,binding signal,ELK1,"1.17 fold enrichment (6-mer frequency, TF over GST control)"
same,binding signal,GABPA,"1.14 fold enrichment (6-mer frequency, TF over GST control)"
same,binding signal,ERG,"1.24 fold enrichment (6-mer frequency, TF over GST control)"
same,binding signal,ELF1,"1.22 fold enrichment (6-mer frequency, TF over GST control)"
same,binding signal,EHF,"1.28 fold enrichment (6-mer frequency, TF over GST control)"
same,binding signal,SPI1,"1.11 fold enrichment (6-mer frequency, TF over GST control)"
same,binding signal,SPIB,"1.23 fold enrichment (6-mer frequency, TF over GST control)"
same,binding signal,ELK3,"1.19 fold enrichment (6-mer frequency, TF over GST control)"
same,binding signal,FEV,"1.21 fold enrichment (6-mer frequency, TF over GST control)"
same,binding signal,ETV5,"1.19 fold enrichment (6-mer frequency, TF over GST control)"
same,binding signal,HSF1,"1.38 fold enrichment (6-mer frequency, TF over GST control)"
same,binding signal,SPIC,"1.35 fold enrichment (6-mer frequency, TF over GST control)"
same,binding signal,ELF4,"1.25 fold enrichment (6-mer frequency, TF over GST control)"
same,binding signal,ELK4,"1.25 fold enrichment (6-mer frequency, TF over GST control)"
same,binding signal,ETV2,"1.19 fold enrichment (6-mer frequency, TF over GST control)"
same,binding signal,ELF3,"1.35 fold enrichment (6-mer frequency, TF over GST control)"
same,binding signal,CRX,"1.84 fold enrichment (6-mer frequency, TF over GST control)"
same,binding signal,ETV1,"1.22 fold enrichment (6-mer frequency, TF over GST control)"
